Results taken from PubChem BioAssay AID1159580 (chemical genetic matrix, 2015).
Several values for one entry are separate records, joined by “and”; a condition that tells them apart may be missing. Equal values may be shown once. The campaign covered roughly 5,500 compounds. About 2,000 (36%) were called active. About 18% were inconclusive and are not listed. Cut-off read from the data, not from the text of the source: active = normalized growth mostly below about 0.91 (no sharp cut-off); inconclusive = no clear call, values can overlap the other calls; inactive = mostly above about 0.92. The list shows a part of the results.

Test: chemical genetic growth profiling, strain panel (AID 1159580);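 note: tested at 20 µM; growth read once vehicle control cultures reached saturation at 30 °C; 1 = growth at the plate median or of vehicle wells; lower values mean less growth of the strain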
Details: S. cerevisiae deletion strains, growth OD

Measured: normalized growth

CC(=O)O[C@H]1CC[C@@]2(C)C(CC[C@]3(C)C2CC=C2C4CC(C)(C)CC[C@]4(C)CC[C@]23C)C1(C)C (stereo partly drawn)
inactive: locus YAL013W, strain DEP1, hits give low values 1.02 | locus YAL021C, strain ccr4, hits give low values 0.919 | locus YAL026C, strain drs2, hits give low values 1.01 | locus YAL030W, strain snc1, hits give low values 0.979 | locus YBL061C, strain skt5, hits give low values 0.996 | locus YBR009C, strain hhf1, hits give low values 0.973 | locus YBR021W, strain FUR4, hits give low values 1.01 | locus YBR023C, strain chs3, hits give low values 0.982 | locus YBR171W, strain sec66, hits give low values 0.99 | locus YBR229C, strain ROT2, hits give low values 1 | locus YBR231C, strain swc5, hits give low values 1.01 | locus YBR279W, strain paf1, hits give low values 0.999 | locus YCL011C, strain gbp2, hits give low values 0.962 | locus YCL016C, strain dcc1, hits give low values 0.964 | locus YCL029C, strain bik1, hits give low values 1 | locus YCL061C, strain MRC1, hits give low values 0.99 | locus YCL069W, strain vba3, hits give low values 0.978 | locus YCR088W, strain abp1, hits give low values 0.991 | locus YDL005C, strain med2, hits give low values 0.988 | locus YDL035C, strain GPR1, hits give low values 1.03 | locus YDL040C, strain nat1, hits give low values 0.989 | locus YDL074C, strain BRE1, hits give low values 1.06 | locus YDL101C, strain DUN1, hits give low values 1.02 | locus YDL185W, strain tfp1, hits give low values 1.02 | locus YDL192W, strain arf1, hits give low values 1 | locus YDR001C, strain nth1, hits give low values 0.968 | locus YDR069C, strain doa4, hits give low values 0.971 | locus YDR101C, strain arx1, hits give low values 0.997 | locus YDR137W, strain rgp1, hits give low values 0.973 | locus YDR150W, strain NUM1, hits give low values 1.01 | locus YDR159W, strain sac3, hits give low values 0.998 | locus YDR162C, strain NBP2, hits give low values 1.03 | locus YDR195W, strain ref2 0.953 | locus YDR297W, strain sur2, hits give low values 1 | locus YDR318W, strain mcm21, hits give low values 1.01 | locus YDR334W, strain swr1, hits give low values 0.98 | locus YDR335W, strain msn5, hits give low values 0.989 | locus YDR388W, hits give low values 1.02 | locus YDR392W, strain spt3, hits give low values 0.889 | locus YDR502C, strain sam2, hits give low values 1.02 | locus YEL003W, strain gim4, hits give low values 1.02 | locus YEL037C, strain rad23, hits give low values 0.978 | locus YEL061C, strain CIN8 (second series), hits give low values 0.978 | locus YER015W, strain faa2, hits give low values 0.981 | locus YER016W, strain bim1, hits give low values 0.992 | locus YER110C, hits give low values 1.01 | locus YER111C, strain swi4, hits give low values 0.99 | locus YER155C, strain BEM2 (second series), hits give low values 1.02 | locus YER155C, strain BEM2, hits give low values 1.01 | locus YER167W, strain BCK2, hits give low values 1 | locus YFR010W, strain ubp6, hits give low values 0.992 | locus YGL078C, strain dbp3, hits give low values 1.06 | locus YGL086W, strain mad1, hits give low values 1.01 | locus YGL167C, strain pmr1, hits give low values 0.975 | locus YGL173C, strain kem1, hits give low values 1 | locus YGL227W, strain vid30, hits give low values 0.987 | locus YGL240W, strain doc1, hits give low values 1.01 | locus YGL248W, strain PDE1, hits give low values 1.02 | locus YGL253W, strain hxk2, hits give low values 1.02 | locus YGR078C, strain PAC10, hits give low values 1.03 | locus YGR135W, strain pre9, hits give low values 1.04 | locus YGR252W, strain gcn5, hits give low values 1.08 | locus YHR013C, strain ard1, hits give low values 0.943 | locus YHR027C, strain rpn1, hits give low values 0.983 | locus YHR030C, strain SLT2, hits give low values 1.01 and 1.03 | locus YHR079C, strain IRE1 (second series), hits give low values 1.01 | locus YHR079C, strain IRE1, hits give low values 1.03 | locus YHR094C, strain hxt1, hits give low values 1.02 | locus YHR129C, strain ARP1, hits give low values 1.01 | locus YHR142W, strain chs7, hits give low values 0.959 | locus YHR200W, strain rpn10, hits give low values 1.02 | locus YIL066C, strain RNR3, hits give low values 1.01 | locus YIL073C, strain SPO22, hits give low values 1.04 | locus YIL125W, strain kgd1, hits give low values 1.01 | locus YIR030C, strain dcg1, hits give low values 1.04 | locus YJL092W, strain hpr5, hits give low values 0.975 | locus YJL095W, strain BCK1 (second series), hits give low values 0.986 | locus YJL095W, strain BCK1, hits give low values 1.04 and 1.02 | locus YJL115W, strain asf1, hits give low values 0.968 | locus YJL129C, strain trk1, hits give low values 0.993 | locus YJL134W, strain LCB3, hits give low values 1.01 | locus YJL154C, strain vps35, hits give low values 0.975 | locus YJL164C, strain tpk1, hits give low values 0.949 | locus YJL166W, strain qcr8, hits give low values 0.999 | locus YJL168C, strain set2, hits give low values 1.02 | locus YJL187C, strain SWE1 (second series), hits give low values 1.03 | locus YJL187C, strain SWE1, hits give low values 0.986 | locus YJR043C, strain POL32, hits give low values 1.01 | locus YJR066W, strain TOR1, hits give low values 0.976 | locus YKL009W, strain mrt4, hits give low values 1 | locus YKL068W, hits give low values 1.02 | locus YKL085W, strain MDH1 (second series), hits give low values 1.01 | locus YKL085W, strain MDH1, hits give low values 1.01 | locus YKL160W, strain elf1, hits give low values 0.963 | locus YKL190W, strain CNB1, hits give low values 1.01 | locus YKR001C, strain vps1, hits give low values 0.997 | locus YKR026C, strain gcn3, hits give low values 0.991 | locus YKR091W, strain srl3, hits give low values 0.986 | locus YLL001W, strain dnm1, hits give low values 0.978 | locus YLL026W, hits give low values 0.978 | locus YLL041C, strain sdh2, hits give low values 0.976 | locus YLR027C, strain aat2, hits give low values 0.989 | locus YLR039C, strain RIC1, hits give low values 0.999 | locus YLR058C, strain SHM2, hits give low values 1.02 | locus YLR102C, strain apc9, hits give low values 1 | locus YLR113W, strain HOG1, hits give low values 1 | locus YLR221C, strain rsa3, hits give low values 1.03 | locus YLR258W, strain gsy2, hits give low values 0.962 | locus YLR262C, strain YPT6 (second series), hits give low values 0.976 | locus YLR262C, strain YPT6, hits give low values 1.01 | locus YLR268W, strain sec22, hits give low values 1.02 | locus YLR320W, strain mms22, hits give low values 1.05 | locus YLR342W, strain FKS1, hits give low values 0.991 | locus YLR357W, strain rsc2, hits give low values 0.973 | locus YLR370C, strain arc18, hits give low values 0.967 | locus YLR371W, strain rom2, hits give low values 1.02 | locus YLR384C, strain iki3, hits give low values 1 | locus YLR418C, strain cdc73, hits give low values 1.05 | locus YML016C, strain PPZ1, hits give low values 0.996 | locus YML032C, strain rad52, hits give low values 1 | locus YML120C, strain ndi1, hits give low values 0.96 | locus YML124C, strain tub3, hits give low values 1.01 | locus YMR058W, strain fet3, hits give low values 0.996 | locus YMR078C, strain ctf18, hits give low values 1.03 | locus YMR125W, strain sto1, hits give low values 0.948 | locus YMR129W, hits give low values 0.988 | locus YMR205C, strain PFK2, hits give low values 0.959 | locus YMR223W, strain ubp8, hits give low values 1.02 | locus YMR231W, strain pep5, hits give low values 0.994 | locus YMR263W, strain SAP30, hits give low values 1.03 | locus YMR307W, strain GAS1, hits give low values 1.11 | locus YNL067W, strain RPL9B, hits give low values 1.04 | locus YNL071W, strain lat1, hits give low values 0.982 | locus YNL153C, strain GIM3, hits give low values 1.03 | locus YNL183C, strain NPR1, hits give low values 0.964 | locus YNL209W, strain ssb2, hits give low values 0.984 | locus YNL233W, strain BNI4, hits give low values 1.02 | locus YNL248C, strain rpa49, hits give low values 0.918 | locus YNL250W, strain rad50, hits give low values 1.02 | locus YNL271C, strain bni1, hits give low values 1.03 | locus YNL298W, strain CLA4, hits give low values 1.03 | locus YNL307C, strain MCK1, hits give low values 1.02 | locus YNL322C, strain KRE1 (second series), hits give low values 0.982 | locus YNR049C, strain mso1, hits give low values 0.966 | locus YNR052C, strain pop2, hits give low values 1.02 | locus YOL012C, strain htz1 1.53 | locus YOL147C, strain pex11, hits give low values 1.01 | locus YOR001W, strain rrp6, hits give low values 1.01 | locus YOR061W, strain CKA2, hits give low values 1.02 | locus YOR069W, strain VPS5, hits give low values 1.01 | locus YOR070C, strain gyp1, hits give low values 1.02 | locus YOR080W, strain dia2, hits give low values 1 | locus YOR083W, strain WHI5, hits give low values 0.957 | locus YOR106W, strain vam3, hits give low values 0.929 | locus YOR136W, strain idh2, hits give low values 1.01 | locus YOR144C, strain elg1, hits give low values 1.01 | locus YOR184W, strain ser1, hits give low values 1.01 | locus YOR231W, strain MKK1, hits give low values 1 | locus YOR265W, strain rbl2, hits give low values 0.998 | locus YOR270C, strain vph1, hits give low values 1.03 | locus YOR290C, strain snf2, hits give low values 0.906 | locus YOR316C, strain cot1, hits give low values 1.01 | locus YPL051W, strain arl3, hits give low values 1.01 | locus YPL078C, strain atp4, hits give low values 0.945 | locus YPL106C, strain sse1, hits give low values 0.94 | locus YPL240C, strain hsp82, hits give low values 0.995 | locus YPL241C, strain CIN2, hits give low values 1.01 | locus YPL256C, strain CLN2, hits give low values 1.06 | locus YPR119W, strain clb2, hits give low values 1.02 | locus YPR141C, strain kar3, hits give low values 1.02 | locus YPR163C, strain tif3, hits give low values 1.02 | locus YPR167C, strain met16, hits give low values 1.02 | strain wtn01, hits give low values 1.02
